Molecules are shown by their SMILES. Several values for one entry are separate records, joined by “and”; a condition that tells them apart may be missing. Identical values can stand only once. Activity calls are given as the source filed them. The calls were made as follows: active = hit-call score of the fitted dose curve at least 0.9, where 1 is the maximum; inactive = score below 0.9.

Read-out in this experiment: Intercellular Adhesion Molecule 1 (ICAM1), ICAM1 (gene 3383)
Kind of experiment: BSK_3C_ICAM1: BioMAP Diversity Plus: 3C Assay for Intercellular Adhesion Molecule 1 (ICAM1) Biomarker Activity (AID 2283003). To be noted: primary human endothelial cells (HUVEC); actives raise or lower the signal. On the procedure:
BSK_3C is a cell-based, multiplexed-readout assay that uses umbilical vein endothelium, a human vascular primary cell, with measurements taken at 24 hours after chemical dosing in a 96-well plate.BSK_3C_ICAM1 is an assay component measured in the BSK_3C assay. It measures ICAM-1 antibody related to regulation of gene expression using ELISA technology.Data from the assay component BSK_3C_ICAM1 was analyzed into 1 assay endpoint. This assay endpoint, BSK_3C_ICAM1, was analyzed with bidirectional fitting relative to DMSO as the negative control and baseline of activity. Using a type of binding reporter, gain or loss-of-signal activity can be used to understand changes in the signaling as they relate to the gene ICAM1. Furthermore, this assay endpoint can be referred to as a primary readout, because this assay has produced multiple assay endpoints where this one serves a signaling function. To generalize the intended target to other relatable targets, this assay endpoint is annotated to the cell adhesion molecules intended target family, where the subfamily is Immunoglobulin CAM.
The levels of cell surface (or secreted, indicated by the prefix "s") biomarker endpoints were measured by ELISA. Overt cytotoxicity to cells in confluent adherent cultures (all systems other than the BT system) was assessed by measuring total protein levels using sulforhodamine B (SRB) staining in parallel cultures at the time of biomarker measurements, indicated as SRB endpoints. For proliferation assays for adherent cell types, individual cell types are cultured at sub-confluence and relative cell numbers quantified by SRB staining at time points optimized for each system (48 h: 3C and CASM3C systems; 72 h: BT and HDF3CGF systems; 96 h: SAg system). SRB was performed by staining cells with 0.1% SRB after fixation with 10% TCA and reading wells at 560 nm.Viability and proliferation of PBMC (T cells) was quantified by Alamar Blue reduction for the SAg and BT systems. For PBMC viability (referred to as PBMC Cytotoxicity within the assay endpoint names), cells were plated (75,000/well in a 96-well plate) and then chemical samples added for 1 h before addition of activators, SEB and TSST-1 (20 ng/mL final concentration each). Cells were incubated for 90 h. Then, Alamar Blue (20 uL/well) (Invitrogen, Cat DAL1100) was added for 6 h, and the plates were read with a fluorescence microplate reader at 546/580 nm (excitation/emission). For PBMC proliferation, cells were plated and activated as above but incubated for only 16 h prior to addition of Alamar Blue. Plates were read after 6 h.
Consider `COc1ccc(OC)c(N=Nc2c(O)ccc3ccccc23)c1`, for which the result was inactive.

By AC50 is commonly meant the midpoint of the concentration-response curve, whichever way the signal moves. For `CC(=O)Nc1ccc(C(=O)CCl)cc1`, the AC50 was 8.45 µM (active).

On to `c1ccc(Oc2ccccc2)cc1`, for which the AC50 was 32.2 µM (active).

As for `c1ccc2cc(Nc3ccc(Nc4ccc5ccccc5c4)cc3)ccc2c1`, the outcome was inactive.

With `C=CC(C)(O)CCC=C(C)C` (stereo not given), the result was inactive.

Regarding `CS(=O)(=O)c1ccc(C2=C(c3ccccc3)C(=O)OC2)cc1`, the outcome was inactive.

With `O=C1OC[C@H](Cc2cccc(O)c2)[C@H]1Cc1cccc(O)c1`, the outcome was inactive.

Take `O=CN1CCOCC1`: the result was inactive.

On to `Cc1cc(CCC(=O)OCCOCCOCCOC(=O)CCc2cc(C)c(O)c(C(C)(C)C)c2)cc(C(C)(C)C)c1O`, for which the outcome was inactive.

As to `CC(C=O)Cc1ccc(C(C)(C)C)cc1` (stereo not given), the concentration at half-maximal activity (AC50) was 31.1 µM (active).

On to `C=C(C)C(=O)OCC(CC)(COC(=O)C(=C)C)COC(=O)C(=C)C`, for which the result was inactive.

In the case of `CC=Cc1ccc(OCC)c(O)c1`, the outcome was inactive.

Turning to `CN(C)C(=S)SC(=S)N(C)C`, the result was inactive.

For the compound `CC1(C)CCC[C@]2(C)[C@H]3CCO[C@]3(C)CC[C@@H]12`, the AC50 was 31.2 µM (active) and 38.9 µM (active).

Regarding `CN(C)C(=O)Nc1ccc(Oc2ccc(Cl)cc2)cc1`, the outcome was inactive.

As for `CC(CN=Cc1ccccc1O)N=Cc1ccccc1O` (stereo not given), the result was inactive.

`O=C(Nc1ccc2c(O)c(N=Nc3ccc(N=Nc4ccc(S(=O)(=O)O)cc4)cc3)c(S(=O)(=O)O)cc2c1)c1ccccc1`: the outcome was inactive.

As for `CCCCCCC(CO)CCCC` (stereo not given), the outcome was inactive.

For `CSCCC=O`, the outcome was inactive.

On to `CCCCN(CCCC)C(=O)N(CCCC)CCCC`, for which the concentration at half-maximal activity (AC50) is 10.7 µM (active).

Consider `CC(C)(N=C=O)c1cccc(C(C)(C)N=C=O)c1`, for which the result was inactive.

As to `CCCCCCCCCCCCCCCC(=O)OC/C=C(C)/C=C/C=C(C)/C=C/C1=C(C)CCCC1(C)C`, the result was inactive.

In the case of `C=C(C)[C@H]1CC=C(C)C(=O)C1`, the outcome was inactive.

Regarding `Oc1c(Cl)cc(Cl)c(Cl)c1Cc1c(O)c(Cl)cc(Cl)c1Cl`, the AC50 is 27.1 µM (active).

Regarding `COc1ccc(CCN2CCC(Nc3nc4ccccc4n3Cc3ccc(F)cc3)CC2)cc1`, the result was inactive.

For `CCOC(=O)C(C#N)=C(c1ccccc1)c1ccccc1`, the result was inactive.

As to `C=C(C)C(=O)OCCOCCOCCOCCOC(=O)C(=C)C`, the outcome was inactive.

As for `CC(=O)c1c(C)c([N+](=O)[O-])c(C(C)(C)C)c([N+](=O)[O-])c1C`, the outcome was inactive.

As for `CS(=O)(=O)OCCCCOS(C)(=O)=O`, the result was inactive.

For `CCN(CC)C(=O)N(CC)CC`, the outcome was inactive.

With `O=C1c2ccccc2C(=O)c2c(O)ccc(O)c21`, the outcome was inactive.

For the compound `CCCCCC(C=O)=Cc1ccccc1`, the concentration at half-maximal activity (AC50) was 30.9 µM (active).

As to `CC1(C)C2=CCCC(C)(C)[C@]23CC[C@H]1C3`, the outcome was inactive.

Consider `C1=CC2C3C=CC(C3)C2C1` (stereo not given), for which the result was inactive.

For `COc1cc(Cl)c(OC)cc1N`, the outcome was inactive.

For `CN(c1nccc(=O)[nH]1)C1CCN(c2nc3ccccc3n2Cc2ccc(F)cc2)CC1`, the outcome was inactive.

For `c1ccc(CCc2ccccc2)cc1`, the AC50 is 30.9 µM (active).

Consider `CCC(C)c1cc([N+](=O)[O-])cc([N+](=O)[O-])c1OC(=O)OC(C)C` (stereo not given), for which the concentration at half-maximal activity (AC50) is 29.1 µM (active).

In the case of `O=C1OC2(c3ccccc31)c1ccc(O)c(Br)c1Oc1c2ccc(O)c1Br`, the result was inactive.

Take `CCCCOC(=O)CCCCCCCC(=O)OCCCC`: the result was inactive.
